Assay results from PubChem BioAssay (NCI).
“And” between values parts separate entries of the source, which are not always exact repeats. Identical values can stand only once. About 83,000 compounds went through this panel and 20% of them were active in at least one assay; those are over-represented in the sample as a whole.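 Growth was measured after 48 h exposure to one concentration of compound in 96-well plates. Values under 10 count as active.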 The source made the active and inactive calls.

system: HCT-15 colon; assay: NCI-60 one-dose screen, 48 h (100 = growth as untreated, 0 = no growth, -100 = all killed); settings: 10 µM

Row | Structure (SMILES) | growth
1 | Cc1cc(N(CCOS(C)(=O)=O)CCOS(C)(=O)=O)ccc1C=Nc1ccc(-c2nc(Cc3ccccc3)sc2C)cc1 | 55% (inactive)
2 | O=[N+]([O-])c1cc[n+]([O-])cc1 | 112% (inactive)
3 | C#CCN(Cc1ccc2nc(N)[nH]c(=O)c2c1)c1ccc(C(=O)NC(CCC(=O)O)C(=O)O)cc1 (stereo not drawn) | 65.5% (inactive)
4 | CN(C)CCOC1(Cc2ccc(Cl)cc2Cl)CCC(C(C)(C)C)CC1 (stereo not drawn) | -11.2% (active) and -80.3% (active)
5 | COc1ccc(C(=O)C(CN(C)C)CN(C)C)cc1 | 46.6% (inactive)
6 | CC1=CC(=C(c2ccc(N)cc2)c2ccc(N)cc2)C=CC1=N | 53.9% (inactive) and 73.4% (inactive)
7 | Cc1ccc(Sc2ccccc2N)cc1 | 21.2% (inactive)
8 | C=C1C(=O)OC2CC1C(OC(C)=O)C/C(C)=C/CC/C(C)=C\CCC2(C)O (stereo not drawn) | -80.1% (active)
